The source of these data is article PMC5540273 (PLoS ONE, 2017).

Test systems include DAPK1; DAPK2; DAPK3; DDR1; DDR2; DMPK; DYRK1A; DYRK1B; DYRK2; EGFR; EIF2AK1; EPHA1; EPHA2.
Holding throughout (conditions): concentration: 1 μM, replicates: in singlicate; n = 1
The subject of another assay is T1, DCAMKL1.
T1 construct: gene DCLK1

The next assay deals with T2, DCAMKL2.
T2 construct: gene DCLK2

The test system of a further assay is T3, DCAMKL3.
T3 construct: gene DCLK3

The next assay relates to T4, DLK.
T4 construct: gene MAP3K12

The subject of the next assay is T5, DMPK2.
T5 construct: gene CDC42BPG

In the next assay the test system is T6, DRAK1.
T6 construct: gene STK17A

The subject of another assay is T7, DRAK2.
T7 construct: gene STK17B
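Also: KINOMEscan kinase panel screen.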

As to `CC(C)(C)n1cnc2c(N)ncnc21` [SKF-97359], the “%Inh” value with DAPK1 was determined as 78%; in the assay with DAPK2 it was 19%; in the assay with DAPK3, 0%; in the assay on DCAMKL1, 0%; in the assay with DCAMKL2, 0%; in the assay on DCAMKL3, 11%. The “%Inh” value is recorded as 0% with DDR1; 0% in the assay on DDR2; 31% in the assay on DLK; 0% with DMPK2; 9% in the assay with DMPK; 0% in the assay with DRAK1. The “%Inh” value in the assay on DRAK2 is reported as 6%; in the assay on DYRK1A it was 0%; in the assay on DYRK1B, 61%; in the assay on DYRK2, 0%; in the assay with EGFR, 39%; in the assay on EIF2AK1, 0%. Besides, the “%Inh” value with EPHA1 and in the assay on EPHA2 was 0% throughout.

Turning to `Cc1nnc(-c2ccc3ncc(-c4ccc(S(C)=O)cc4)n3c2)o1` (centres unmarked), the “%Inh” value was found to be 22% with DAPK1; 0% in the assay with DAPK2; 0% in the assay on DAPK3; 18% in the assay on DCAMKL1; 0% in the assay on DCAMKL2; 0% in the assay with DCAMKL3. For the same compound, the “%Inh” value in the assay with DDR1 is recorded as 8%; in the assay on DDR2 it was 24%; with DLK, 0%; in the assay with DMPK2 it was 0%; in the assay with DMPK, 1%; in the assay on DRAK1 it was 0%. Moreover, the “%Inh” value in the assay with DRAK2 stood at 7%; in the assay on DYRK1A it was 16%; in the assay on DYRK1B it was 66%; in the assay on DYRK2, 6%; in the assay on EGFR, 9%; with EIF2AK1 it was 6%. Also, the “%Inh” value in the assay with EPHA1 and in the assay on EPHA2 was 0% throughout.

Take `O=C(NCCCN1CCOCC1)c1cccc(Nc2nccc(Nc3ccc(Oc4ccccc4)cc3)n2)c1` [GW663929]: the “%Inh” value is 48% in the assay with DAPK1; 35% in the assay on DAPK2; 81% with DAPK3; 38% with DCAMKL1; 0% in the assay on DCAMKL2; 3% in the assay with DCAMKL3. In addition, the “%Inh” value in the assay with DDR1 stood at 35%; in the assay on DDR2, 50%; with DLK, 13%; in the assay on DMPK2, 16%; in the assay with DMPK, 0%; in the assay with DRAK1, 10%. Further, the “%Inh” value in the assay with DRAK2 is 8%; in the assay with DYRK1A it was 0%; in the assay with DYRK1B, 31%; with DYRK2, 16%; in the assay with EGFR, 80%; in the assay on EIF2AK1 it was 0%. Besides, the “%Inh” value in the assay on EPHA1 and with EPHA2 was 0% in each case.

In the case of `CCc1ccnc(/C=C/c2n[nH]c3cc(Sc4ccccc4C(=O)NC)ccc23)c1`, the “%Inh” value in the assay on DAPK1 was determined as 17%; in the assay on DAPK2 it was 0%; in the assay on DAPK3, 0%; in the assay with DCAMKL1, 0%; with DCAMKL2, 0%; in the assay on DCAMKL3 it was 8%. Also, the “%Inh” value with DDR1 was 0%; in the assay on DDR2, 13%; with DLK, 30%; in the assay on DMPK2 it was 0%; with DMPK, 6%; in the assay on DRAK1 it was 12%. The “%Inh” value is listed as 0% in the assay with DRAK2; 8% with DYRK1A; 4% in the assay with DYRK1B; 0% in the assay on DYRK2; 0% in the assay on EGFR; 14% with EIF2AK1. The “%Inh” value in the assay with EPHA1 and in the assay with EPHA2 was 0% each time.

Turning to `COc1cc2c(cc1OCCN1CCN(C)CC1)ncc1c3ccc(C#N)cc3[nH]c21`, the “%Inh” value in the assay with DAPK1 is 44%; in the assay with DAPK2, 0%; with DAPK3 it was 7%; in the assay with DCAMKL1, 40%; in the assay on DCAMKL2, 0%; in the assay with DCAMKL3, 100%. In addition, the “%Inh” value in the assay on DDR1 worked out at 0%; in the assay with DDR2 it was 8%; in the assay with DLK, 78%; with DMPK2 it was 0%; in the assay with DMPK it was 0%; in the assay with DRAK1, 100%. The “%Inh” value in the assay on DRAK2 is given as 100%; with DYRK1A it was 94.6%; with DYRK1B, 62%; in the assay with DYRK2 it was 60%; in the assay with EGFR, 0%; in the assay on EIF2AK1, 0%. The “%Inh” value in the assay with EPHA1 and in the assay on EPHA2 was 0% in each case.

Consider `COc1ccc(CNC(=O)NC2CCN(c3ccnc(Nc4ccc(OC)cc4)n3)C2)cc1` (centres unmarked) [GSK1379727], for which the “%Inh” value with DAPK1 is 0%; with DAPK2, 0%; with DAPK3, 20%; in the assay on DCAMKL1, 11%; in the assay with DCAMKL2, 0%; in the assay with DCAMKL3, 5%. In addition, the “%Inh” value with DDR1 is given as 0%; with DDR2 it was 20%; in the assay with DLK, 50%; in the assay on DMPK2 it was 0%; with DMPK, 0%; with DRAK1 it was 0%. For the same compound, the “%Inh” value is 0% with DRAK2; 20% in the assay with DYRK1A; 0% with DYRK1B; 0% in the assay with DYRK2; 18% with EGFR; 0% in the assay on EIF2AK1. Also, the “%Inh” value in the assay on EPHA1 amounted to 0%; with EPHA2, 14%.

As to `CN(C1=C(c2ccccc2)C(=O)NC1=O)c1ccccc1` [SB-334860], the “%Inh” value is 26% in the assay on DAPK1; 0% in the assay on DAPK2; 8% in the assay with DAPK3; 19% in the assay on DCAMKL1; 11% in the assay with DCAMKL2; 0% with DCAMKL3. Further, the “%Inh” value in the assay on DDR1 is given as 0%; in the assay on DDR2, 4%; with DLK, 9%; in the assay with DMPK2, 12%; in the assay on DMPK, 0%; in the assay with DRAK1, 3%. The “%Inh” value in the assay with DRAK2 is given as 0%; with DYRK1A it was 10%; in the assay with DYRK1B, 9%; with DYRK2, 10%; in the assay on EGFR, 27%; with EIF2AK1, 6%. For the same compound, the “%Inh” value is recorded as 6% in the assay on EPHA1 and 1% in the assay with EPHA2.

Consider `NS(=O)(=O)c1cccc(-c2ccc3ncc(N4CCOCC4)nc3c2)c1` [GSK1535721], for which the “%Inh” value with DAPK1 was 18%; with DAPK2 it was 12%; in the assay on DAPK3, 18%; in the assay with DCAMKL1, 10%; with DCAMKL2 it was 0%; in the assay with DCAMKL3, 0%. Moreover, the “%Inh” value with DDR1 is 0%; in the assay with DDR2, 23%; in the assay with DLK, 26%; with DMPK2, 1%; in the assay on DMPK, 0%; with DRAK1 it was 0%. The “%Inh” value in the assay on DRAK2 was determined as 0%; in the assay with DYRK1A, 0%; with DYRK1B, 4%; in the assay on DYRK2, 28%; with EGFR it was 12%; with EIF2AK1, 0%. In addition, the results for the “%Inh” value in the assay on EPHA1 and in the assay on EPHA2 were 0% and 7%, respectively.

With `COc1ccc(Nc2ncc(C#N)c(Nc3ccccc3C(N)=O)n2)cc1N1CCN(C)CC1.Cl` [GSK1558669], the “%Inh” value amounted to 97.8% with DAPK1; 98.5% in the assay on DAPK2; 99.2% in the assay with DAPK3; 97.4% with DCAMKL1; 100% in the assay on DCAMKL2; 99.6% in the assay with DCAMKL3. Besides, the “%Inh” value in the assay with DDR1 stood at 100%; in the assay with DDR2, 94.2%; in the assay on DLK, 97.8%; in the assay on DMPK2, 89%; with DMPK it was 88%; with DRAK1 it was 99.1%. Further, the “%Inh” value worked out at 83% in the assay on DRAK2; 99.8% with DYRK1A; 87% in the assay on DYRK1B; 99.1% in the assay with DYRK2; 92.7% in the assay with EGFR; 48% with EIF2AK1. For the same compound, the entries for the “%Inh” value in the assay on EPHA1 and in the assay with EPHA2 were 92.9% and 80%, respectively.

Take `Cc1cccc(-c2nc(-c3ccc(S(C)(=O)=O)cc3)sc2-c2ccncc2)c1`: the “%Inh” value with DAPK1 amounted to 4%; in the assay on DAPK2, 0%; in the assay on DAPK3, 0%; with DCAMKL1, 0%; with DCAMKL2, 0%; in the assay with DCAMKL3, 0%. In addition, the “%Inh” value in the assay on DDR1 is 0%; with DDR2, 9%; in the assay on DLK, 0%; in the assay with DMPK2, 53%; in the assay on DMPK, 0%; in the assay with DRAK1, 0%. For the same compound, the “%Inh” value in the assay with DRAK2 was 0%; in the assay with DYRK1A it was 0%; in the assay on DYRK1B it was 7%; in the assay on DYRK2, 0%; with EGFR, 0%; with EIF2AK1 it was 1%. Besides, the “%Inh” value in the assay on EPHA1 is on record as 0%; in the assay with EPHA2, 10%.
